The results in this text go back to PubChem BioAssay AID686979 (National Center for Advancing Translational Sciences (NCATS), 2013).

Hit rate of the full screen: of about 420,000 compounds, about 50,000 (12%) were called active. Another 26% or so got no clear call; they are omitted. Many of the other results were omitted from the sample, so actives are more common in it than they were. Values without a mark were called inactive. The call rests on the fitted dose curve; in most records, active means well fitted inhibition curve with a large enough effect; inconclusive means small, poorly fitted or top-dose-only effect; inactive means flat fitted curve, though single readings scatter.
On the % scale 0 is the no-effect control and ±100 the full control effect; potency means the concentration at half of the fitted maximal effect.

The nature of the test: qHTS for Inhibitors of human tyrosyl-DNA phosphodiesterase 1 (TDP1): qHTS in cells in presence of CPT. Further: nearly all actives have a fitted effect of over 55% in size. The conditions noted are these: chicken DT40 Tdp1-/-;hTDP1 cells + 20 nM CPT, ATP luminescence, 48 h; series mostly up to 46.2 µM; activity change, negative = growth inhibition: at the top concentration. In outline: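 Cell growth measured by CellTiter-Glo luminescence after a minimum 48 h, 37 C compound exposure with 20 nM CPT in Tdp1-knockout DT40 cells stably expressing hTDP1, seeded 400/well; qHTS titration format.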
Consider `O=C(COc1ccccc1[N+](=O)[O-])N/N=C/c1ccc[nH]1`, for which the “activity change, negative = growth inhibition” value is 0.416%.
Turning to `COc1ccccc1C(=O)Nc1ccnn1C1CCN(C(=O)C(C)(C)C)CC1`, the “activity change, negative = growth inhibition” value was -7.39%.
Turning to `C=CCOc1ccc(C(=O)Nc2ccccc2C(=O)N2CCCC2)cc1`, the “activity change, negative = growth inhibition” value is -1.88%.
For `Cc1ccc(C(=O)N/C(=C\c2ccc(F)cc2)C(=O)NCCN2CCOCC2)cc1`, the “activity change, negative = growth inhibition” value is 2.67%.
As for `O=C(CSc1ncn[nH]1)Nc1nc2c(F)c(F)c(F)cc2s1`, the “activity change, negative = growth inhibition” value was -10.6%.
For the compound `Cc1cccc(-n2c(SCC(N)=O)nc3c(c2=O)C2(CCCCC2)Cc2ccccc2-3)c1`, the “activity change, negative = growth inhibition” value is -25.7%.
For the compound `COc1ccc2oc(-c3cccc(NC(=O)CSc4ccc(Cl)cc4)c3)nc2c1`, the Potency is 20.6 µM (active).
As for `COc1ccccc1CNC(=O)COC(=O)c1sc(C)nc1C`, the “activity change, negative = growth inhibition” value is -9.67%.
On the same count and under the same terms, as for `CCN(CC(=O)N1CCCC1)S(=O)(=O)c1ccc(F)cc1`, the figure is -1.44%.
As to `O=C(Nc1ccc(F)cc1)N1CCCC(c2nc3c(nnn3Cc3ccccc3Cl)c(=O)[nH]2)C1` (configuration not stated), the Potency is 20.6 µM (active).
For `N#CC1(NC(=O)COC(=O)CSc2ccc(F)cc2)CCCCC1`, the “activity change, negative = growth inhibition” value is -20.6%.
On to `COc1cccc(-c2cc(C(=O)N/N=C/c3ccc(OC)c(COC(C)=O)c3)c3ccccc3n2)c1`, for which the Potency was 8.2 µM (active).
Turning to `CCc1cccc(C)c1N1C(=O)CN(Cc2ccccc2)C1=S`, the “activity change, negative = growth inhibition” value was -2.8%.
In the case of `NC(=S)N/N=C/c1ccc([N+](=O)[O-])cc1`, the “activity change, negative = growth inhibition” value is -18.6%.
As to `Cc1cc(C)cc(NC(=O)NC2CCCCCCC2)c1`, the “activity change, negative = growth inhibition” value is -26%.
With `N#C[C@]1(S(=O)(=O)c2ccccc2)C[C@@H]2ON=C(c3cccc(Br)c3)[C@@H]2C1`, the Potency is 9.2 µM (active).
As to `CCc1noc(C)c1C(=O)N1CCCSC1=Nc1ccccc1OC`, the “activity change, negative = growth inhibition” value is -7.02%.
For `COc1ccc(C2C3=C(CCCC3=O)N(CC(=O)O)C3=C2C(=O)CCC3)cc1`, the “activity change, negative = growth inhibition” value is -4.55%.
Turning to `COc1cc2ccccc2cc1C(=O)Nc1nc(C)c(C(C)=O)s1`, the “activity change, negative = growth inhibition” value is 3.46%.
For the compound `CCOc1ccc(Nc2oc(/C=C/c3ccc(F)cc3)nc2C#N)cc1`, the “activity change, negative = growth inhibition” value is -22.1%.
On to `COc1ccc(NC(=O)CN(C)C(=O)CNC(=O)C2CCCCC2)cc1`, for which the “activity change, negative = growth inhibition” value was 4.05%.
As for `CC(C)CC(CO)N1CCN(C(=O)c2ccc(Cl)cc2Cl)CCC1=O` (configuration not stated), the “activity change, negative = growth inhibition” value is -15.8%.
In the case of `Cc1cc(C(=O)COc2ccccc2[N+](=O)[O-])c(C)n1-c1cccc(S(=O)(=O)N2CCOCC2)c1`, the Potency was 16.4 µM (active).
On to `CCn1c(=O)c2ccccc2n(CC(=O)N2CCCc3ccccc32)c1=O`, for which the “activity change, negative = growth inhibition” value was -27.7%.
Regarding `Cc1cccc(N2CC(C)Cn3c2nc2c3c(=O)n(CC(=O)OCc3ccccc3)c(=O)n2C)c1` (configuration not stated), the Potency was 23.1 µM (active).
For the compound `Cc1cc(C(=O)N2CCN(c3ccccn3)CC2)c(C)o1`, the Potency was 17.8 µM (active).
As to `NNC(=O)C1CC(O)CN1S(=O)(=O)c1ccc(Cl)cc1` (configuration not stated), the “activity change, negative = growth inhibition” value is -1.12%.
Consider `O=C(C1CCC(Cn2c(=O)c3sccc3n(Cc3ccccc3F)c2=O)CC1)N1CCCCC1` (configuration not stated), for which the Potency is 23.1 µM (active).
Consider `O=C(COC(=O)c1ccco1)Nc1ccc(Cl)cn1`, for which the “activity change, negative = growth inhibition” value is -20.4%.
In the case of `Oc1ccc(N2CCN(C(=S)NCc3ccccc3)CC2)cc1`, the Potency is 11.6 µM (active).
As to `C=CCC1=C/C(=C\c2c(N)n3nc(CC(=O)N4CCOCC4)sc3nc2=O)C=C(OC)C1=O`, the “activity change, negative = growth inhibition” value is -14.2%.
In the case of `O=C(CSc1nc(-c2ccco2)cc(C(F)(F)F)n1)NCc1cccs1`, the “activity change, negative = growth inhibition” value was -9.45%.
On to `COc1ccccc1-n1ccnc1SCC(=O)NC(C)(C)C`, for which the “activity change, negative = growth inhibition” value is -8.23%.
Still for that read-out and setting: as for `CC(=O)c1ccc(S(=O)(=O)N2CCC3(CC2)OCCO3)cc1`, the figure is -1.56%.
For the compound `O=C(c1ccccc1)c1ccc(OCC(O)CN2CCCC2)cc1` (configuration not stated), the “activity change, negative = growth inhibition” value is -0.0362%.
Regarding `Cc1cnc(C(=O)OCC(=O)Nc2ccc(Cl)cc2Cl)cn1`, the “activity change, negative = growth inhibition” value is -3.16%.
Regarding `CCOC(=O)c1c(C)oc(C)c(C(=O)OCC)c1=O`, the “activity change, negative = growth inhibition” value was 7.36%.
On to `Cc1ccc(-c2ccc(C3=CC(=O)CC(C)(C)C3=O)cc2)cc1`, for which the Potency is 0.184 µM (active).
On to `Nc1nc(SCC(=O)NCCN2CCOCC2)nc2sc3c(c12)CCC3`, for which the “activity change, negative = growth inhibition” value is 1.37%.
Turning to `CC(C)Sc1ncnc2c1cnn2-c1ccccc1`, the “activity change, negative = growth inhibition” value is -7.47%.
As to `Cc1cccc(NC(=O)CN2C(=O)c3ccccc3C2=O)c1C`, the “activity change, negative = growth inhibition” value is 6.02%.
On to `CC(C)c1ccc(NC(=O)Cn2nnc(C(=O)NCCc3ccccc3)c2N)cc1`, for which the “activity change, negative = growth inhibition” value was 9.46%.
On the same count and under the same terms, as for `Cc1ccc(S(=O)(=O)N2CCOCC2)cc1C(=O)NC(=S)N(Cc1ccccc1)C(C)C`, the figure is 6.11%; as for `CC(C)Cc1nnc(N)s1`, -3.67%; as for `Cc1cc(C)nc(SCC(=O)N(C)C)n1`, 0.938%.
Consider `CN1C(=O)/C(=C\c2cc(Br)cs2)c2ccccc21`, for which the “activity change, negative = growth inhibition” value is -29.3%.
With `COc1ccc(NC(=O)CSCc2ccc([N+](=O)[O-])cc2)cc1OC`, the “activity change, negative = growth inhibition” value was -9.99%.
Consider `COc1ccc(CCNC(=O)c2nnc(CS(=O)(=O)c3ccccc3)o2)cc1OC`, for which the “activity change, negative = growth inhibition” value was -33.7%.
`COc1ccc(N=Nc2c(-c3ccc(OC)cc3)[nH]oc2=O)cc1`: the “activity change, negative = growth inhibition” value is -11.3%.
As to `CC(C)c1c(C(=O)N/N=C/c2ccccc2C(=O)O)nnn1-c1nonc1N`, the “activity change, negative = growth inhibition” value was 2.99%.
Take `COCc1cccc(-c2csc(C(O)c3ccc(F)cc3)n2)c1` (configuration not stated): the Potency is 16.4 µM (active).
Turning to `O=C(COC(=O)c1cc[n+]([O-])cc1)Nc1ccc(Cl)c(C(F)(F)F)c1`, the “activity change, negative = growth inhibition” value is -26%.
